EBV gp42 block: Epstein-Barr virus gp42 inhibitors, primary screen, biochemical, uHTS, fluorescence polarization. Glycoprotein 42 (Epstein-Barr virus (strain AG876)), Q1HVG2. Fluorescence polarization binding assay, mP read-out. inhibition, % (tested at 21.74 µM). actives 0.42% (n = 220,000); in the data active means inhibition above about 50%
Target sequence (Q1HVG2 whole entry, looked up): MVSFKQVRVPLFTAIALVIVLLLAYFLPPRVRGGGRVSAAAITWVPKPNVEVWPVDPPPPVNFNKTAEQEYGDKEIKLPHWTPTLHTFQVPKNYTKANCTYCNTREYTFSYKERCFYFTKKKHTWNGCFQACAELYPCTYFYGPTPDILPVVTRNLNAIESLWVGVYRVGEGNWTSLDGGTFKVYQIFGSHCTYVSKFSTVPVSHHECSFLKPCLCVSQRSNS
MLLE-PAM2 inh: inhibitors of PABP1 MLLE–PAM2 peptide binding, primary screen, biochemical, fluorescence polarization, FITC-PAM2, GST-MLLE; Polyadenylate-binding protein 1 (Homo sapiens), P11940; inhibition, % at 20 µM; actives 0.36% (n = 360,000); AID 588489, 2011; in the data active means inhibition above about 35%, passing the limit was not always enough;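 further: plate controls were DMSO wells with GST-MLLE for no effect and wells lacking GST-MLLE protein for full effect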
MEX-5 binding: MEX-5 zinc finger RNA-binding disruptors – biochemical, C. elegans, fluorescence polarization, MLPCN library, primary screen. Zinc finger protein mex-5 (Caenorhabditis elegans), Q9XUB2. MEX-5/FITC-TCR2 RNA binding; active compounds read low. activity score (negative = inhibition of binding), % at 10 µM. actives 0.38% (n = 300,000). AID 1832, 2009;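 active means inhibition past about -25% in most replicates, and total fluorescence under double the plate's negative control median, limit read from the data; inconclusive means replicates evenly split on the limit, or fluorescence at least double controls; inactive means too little inhibition in most replicates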;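 further: 0% = DMSO and -100% = 5 µM competing unlabeled TCR2 RNA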
eIF4H inh: human eIF4H binding inhibitors, primary screen, translation initiation inhibitor project, biochemical, uHTS, fluorescence polarization; inhibition, % at 35 µM; eIF4H fluorescence polarization binding assay; AID 2012, 2009; Eukaryotic translation initiation factor 4H (Homo sapiens), Q15056; actives 0.94% (n = 290,000);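 further: calls also rest on retests at 20 µM and on dose response follow-up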
PABP FP inh: PABP poly(A) RNA binding inhibitors, primary screen, biochemical, fluorescence polarization, uHTS. calls only at 35 µM. actives 1% (n = 290,000);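 further: calls also rest on retests at 20 µM and on dose response follow-up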
Numbers without * were called inactive; i = inactive; ? = inconclusive; · = no result given; + = active, no number. Shown are actives, neighbours in structure and some others; about 1.8% of the full set was active somewhere. Unless noted, how the calls were made is not given here.

SMILES	EBV gp42 block	MLLE-PAM2 inh	MEX-5 binding	eIF4H inh	PABP FP inh
OC[C@@H]1CN(Cc2ccc3c(c2)OCO3)C[C@H](n2cnc3c(N4CCN(c5ccccc5)CC4)ncnc32)O1	·	4.4	·	·	·
Cc1ccc(SC2=C(Sc3ccc(C)cc3)C(=O)c3ccccc3C2=O)cc1	-6.8	39.8	1.9	5.8	i
CCOC(=O)C1=CCC(c2cccc(C)c2)N(S(=O)(=O)c2ccc(C)cc2)C1 (stereo not drawn)	·	-0.9	·	·	·
CC(=O)Nc1ccc2[nH]c3ccccc3c2c1	4.6	-8.4	0.4	99.1*	+
CCCCCCn1c(SCC(=O)NC2CCS(=O)(=O)C2)nc2ccccc2c1=O (stereo not drawn)	·	-14.3	·	·	·
COc1ccccc1CCC(=O)OCc1csc(CC(=O)Nc2ccccc2C)n1	·	-8.3	-26.7*	6.0	i
N=c1c(C(=O)NCc2ccco2)cc2c(=O)n3ccccc3nc2n1CC1CCCO1 (stereo not drawn)	·	47.2*	-18.1	·	·
N=C1/C(=C\c2ccc(-c3cccc(C(=O)O)c3)o2)C(=O)N=C2SC=C(c3ccccc3)N12	82.2*	-79.3	1.0	57.6*	+
COc1ccc(/C=C/C(=O)c2c(O)cc(C)oc2=O)c(OC)c1	-46.7	-93.1	?	?	+
COc1ccc(CNc2nc(S(=O)(=O)c3ccccc3)c(Cl)s2)cc1OC	-11.4	-15.2	2.5	53.8*	+
CC(C)NC(=S)N/N=C/c1c[nH]c2ccccc12	0.3	-3.7	1.3	-1.1	i
O=Cc1ccc(-c2cccc(C(=O)O)c2)o1	-10.5	14.9	-3.4	23.8	i
COC(=O)Nc1ccc(SCC(=O)c2cccc([N+](=O)[O-])c2)cc1	·	42.1*	3.2	-3.0	i
CCOC(=O)N1CCN(C(=O)CSc2nnc(C3COc4ccccc4O3)o2)CC1 (stereo not drawn)	1.1	13.3	0.7	-0.1	i
CN(/N=C/c1c[nH]c2ccccc12)c1cnn(-c2ccc(F)c(Cl)c2)c(=O)c1Cl	-109.4	-91.7	-0.4	77.6*	+
COc1cccc(NC(=O)c2cnc(NS(=O)(=O)c3ccccc3)nc2)c1	·	-23.6	·	·	·
COc1cc(C(=O)N2CCCCC2c2cc(C(=O)Nc3ccccc3Cl)no2)cc(OC)c1C (stereo not drawn)	·	-4.2	·	·	·
CCOC(=O)C1=C(O)/C(=C\c2cccc(OC)c2)N=C1C	-31.2	-7.2	-3.3	8.4	i
CCC(=O)Nc1ccc2c(c1)nc1n2CCN(C2CCCCC2)C1	15.1	-13.7	-0.4	13.5	i
Cn1cc(Cc2ccc(C(=O)NC34CC5CC(CC(C5)C3)C4)cn2)c2ccccc21	·	-19.4	·	·	·
Cc1c(C(=O)N2CCCC(C)(C(=O)NS(=O)(=O)C3CC3)C2)oc2ccccc12 (stereo not drawn)	·	6.1	·	·	·
c1ccc2c(c1)CCCN2c1nc2ccccc2n2cnnc12	-6.0	-50.9	0.4	80.4*	+
CCN1CCN(C(=O)c2ccc(CS(=O)(=O)Cc3ccccc3Cl)o2)CC1	·	-0.1	·	·	·
COc1ccc(/C=C2\C(=N)N3N=C(CC(=O)N4CCOCC4)SC3=NC2=O)cc1	·	-13.2	-0.2	-3.5	i
Clc1ccc2nc(-c3ccccc3)c(CC3CCCCC3)n2c1	·	14.4	·	·	·
SMILES	EBV gp42 block	MLLE-PAM2 inh	MEX-5 binding	eIF4H inh	PABP FP inh
O=c1oc2ccccc2cc1-c1nc(-c2cccs2)cs1	112.5*	5.2	?	20.8	i
O=C(N/N=C/c1ccc([N+](=O)[O-])o1)c1ccc2c(c1)OCO2	·	-5.0	-3.7	79.0*	+
COC(=O)c1ccccc1NC(=O)CN1CCC(n2nnc3cc(C(F)(F)F)ccc32)CC1	-6.3	-6.0	1.8	0.0	i
CCc1cc(SC#N)cc(C)c1NC(=O)CCl	-4.8	39.7*	-0.1	-3.8	i
O=C1CC(c2ccco2)CC(O)=C1C=NCC1CCNCC1 (stereo not drawn)	-14.4	24.2	-0.8	94.1*	+
Cc1cc(C)c(NC(=O)CS(=O)CC(=O)NCCCc2ccccc2)c(C)c1 (stereo not drawn)	-7.4	3.3	-3.5	-9.2	i
CSc1cccc(NC(=S)N2CCC(N(C)C3CCCC3)CC2)c1	-7.1	-40.4	0.7	2.1*	+
CN1C(=O)N(C)C2(c3ccccc3)Nn3c(s/c(=C/c4ccccc4F)c3=O)=NC12c1ccccc1 (stereo not drawn)	-19.6	·	-2.4	-2.5	i
C[n+]1ccccc1/C=C/c1ccc(F)c(F)c1	·	-124.7	2.2	·	·
C[C@@H]1O[C@@H](OC[C@H]2O[C@@H](Oc3c(-c4ccc(O)c(O)c4)oc4cc(O)cc(O)c4c3=O)[C@H](O)[C@@H](O)[C@@H]2O)[C@H](O)[C@H](O)[C@H]1O	-8.8	-6.7	48.3	60.9*	+
O=C1c2ccccc2C(=O)N1Cc1ccc2c(c1)OCO2	-6.5	-5.0	-3.1	-6.8	i
COc1ccccc1CNC(=O)c1cnccn1	43.2	-6.0	-0.6	53.5	+
CCNC(=O)C1CCCN(C(=O)c2ccc3ccccc3c2)CC1 (stereo not drawn)	·	11.3	·	·	·
COCCn1c(=N)c(C(=O)NCc2ccco2)cc2c(=O)n3cc(C)ccc3nc21	41.5	68.9*	-12.4	106.7*	i
COc1ccc(NC(=O)C2Cc3ccccc3CN2C(=O)c2ccccc2)cn1 (stereo not drawn)	64.2*	70.6*	-38.0*	?	?
O=C(Oc1ccccc1N1C(=O)C2CCCCC2C1=O)c1ccc(Cl)cc1 (stereo not drawn)	14.9	3.6	0.2	0.8	i
CCCSc1ncnc2sc(C)c(C)c12	5.9	11.5	-1.7	-8.6	i
C/C(=N/OC(=O)c1c(-c2c(Cl)cccc2Cl)noc1C)c1cnccn1	55.1*	-2.3	1.7	5.0	i
O=C(N/N=C/c1ccco1)c1cccc(N2CCCC2=O)c1	4.9	-16.6	-1.0	90.8*	i
O=C1CCCN1CCCNc1nc(NCc2cccs2)nc2ccsc12	·	2.7	·	·	·
Cc1ccc(C(=O)NC(=S)Nc2c(C)ccc3nsnc23)cc1	8.0	17.7	1.1	2.0	i
Cc1ccc(-n2c(SCc3cc(=O)n4ccsc4n3)nnc2-c2cccnc2)c(C)c1	-17.3	-47.4	-2.6	60.3*	i
O=c1ccc2cccc([N+](=O)[O-])c2[nH]1	·	-0.3	·	·	·
COCCCN1C(=O)C(CC(=O)NCC2CCCCC2)CC(C(=O)N2CCOCC2)=C1C (stereo not drawn)	·	1.8	·	·	·
Cc1c(C(=O)OCC[N+]2(C)CCCCC2)oc2ccccc12	-21.3	-103.3	1.2	3.5	+
COc1cc(OC)c([N+](=O)[O-])cc1/C=N/NC(=O)c1ccncc1	-13.7	22.0	-6.4	58.7*	+
CN1C(=O)N(C)C2(c3ccccc3)Nn3c(s/c(=C/c4ccco4)c3=O)=NC12c1ccccc1 (stereo not drawn)	-16.8	-12.2	-4.4	50.5	+
